Laboratory results taken from PubChem BioAssay AID504466 (National Center for Advancing Translational Sciences (NCATS), 2011).
About 4,200 (1.3%) of roughly 330,000 compounds were called active. Roughly 6% stayed inconclusive and do not appear here. Shown is part of a subset that was picked to be rich in actives. A number with no mark means an inactive call. Calls follow the shape of the dose curve; as a rule, active = well fitted activation curve with a large enough effect; inconclusive = small, poorly fitted or top-dose-only effect; inactive = no such curve, though single readings can be large or run the other way.

experiment: qHTS screen for small molecules that induce genotoxicity in human embryonic kidney (HEK293T) cells expressing luciferase-tagged ELG1; conditions: HEK293T ELG1-luciferase reporter, luminescence, 16 h; series mostly up to 46 µM; activity change, positive = activation: at the top concentration; also: nearly all actives have a fitted effect of over 60% in size; as to activity change, positive = activation: % of control where 0% means no effect
In short: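 Reporter readout depends on ELG1 protein level, which increases with genetic stress. After 16 hr compound exposure at 37 °C, luciferase activity was quantified using ONE-Glo.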
Potency is read from the fitted curve at half-maximal effect.

Structure (SMILES) | activity change, positive = activation [%] | Potency
O=C(Nc1cccc(S(=O)(=O)N2CCCCC2)c1)c1cncc(Br)c1 | -7.13 | –
C#CCOCCOCCOCCNc1nc(N2CCN(C(=O)[C@H](CCCN=C(N)N)n3cc(C(N)[C@@H](C)CC)nn3)CC2)nc(N2CCN(C(=O)[C@H](CO)n3cc([C@@H](N)C(C)C)nn3)CC2)n1 (stereo partly drawn) | 2.45 | –
O=c1c2ccccc2ncn1/N=C/c1ccccc1 | – | 3.66 µM (active)
C=CCC[C@@H](Cc1ccc(F)cc1)C(=O)OC[C@H](Cc1c[nH]c2ccccc12)NC(=O)[C@@H](CC=C)CC(=O)N(CCO)Cc1ccccc1 | -11 | –
O=C(Nc1ncccc1O)c1ccc(S(=O)(=O)N2CCCC2)cc1 | 23.2 | –
O=C(Nc1cccc2ccccc12)c1onc2c1CCCC2 | – | 16.4 µM (active)
COc1cc(OC)cc(-c2sc3ccc(OC)cc3c2-c2ccc3cc[nH]c3c2)c1 | -0.81 | –
O=C(CNC(=O)c1ccc2ccccc2c1)Nc1ncccc1O | 16.9 | –
CC[C@]12c3[nH]c4cc(CCC(=O)N(C)C)ccc4c3CCN1C(=O)[C@@H](CC(=O)NCc1ccco1)C[C@@H]2C(=O)N1CCN(C(=O)c2ccco2)CC1 | 20.3 | –
COc1cccc(-c2cc(C(=O)N3CCN(c4ccccc4OC)CC3)no2)c1 | -2 | –
COC(=O)[C@]1(Cc2ccccc2)N[C@H](CN(C)S(=O)(=O)c2ccc(OC(F)(F)F)cc2)[C@@H]2C(=O)N(C)C(=O)[C@@H]21 | -2.77 | –
Cc1cccc(NC(=O)Nc2cccc(Oc3c(F)c(F)c(F)c(F)c3F)c2)c1 | 0.228 | –
O=C1C=CN2CCCC2CC1 (stereo not drawn) | 0.906 | –
O=C(Nc1nc(-c2ccc(-c3ccccc3)cc2)cs1)c1cnccn1 | 15.3 | –
COC(=O)[C@]1(CC(C)C)N[C@H](c2ccc(SC3CCCCC3)cc2)[C@@H]2C(=O)N(C)C(=O)[C@@H]21 | -8.21 | –
Cc1ccccc1OCC(=O)Nc1nc(C)c(C(=O)N(C)C)s1 | -0.0756 | –
C/C(=N\NC(=O)Cc1ccc(Br)cc1)c1cccnc1 | 10.7 | –
CCc1ccc(-c2cc(C(=O)NCc3ccco3)c3ccccc3n2)s1 | -2.94 | –
CC[C@]12c3[nH]c4cc(CCC(=O)N(C)C)ccc4c3CCN1C(=O)[C@@H](CC(=O)NCCCn1ccnc1)C[C@@H]2C(=O)N1CCN(C(=O)C2CC2)CC1 | 2.47 | –
Oc1ccc(N=Cc2sc3ccccc3c2Cl)cc1 | -1.68 | –
Oc1ccc(/C=N/NC2=NCCCCC2)c(O)c1 | – | 7.31 µM (active)

Structure (SMILES) | activity change, positive = activation [%] | Potency
CCc1ccc2oc(-c3ccc(N)cc3)nc2c1 | – | 0.206 µM (active)
COc1ccc(C(=O)NCCSc2ccccc2C)cc1 | – | 4.61 µM (active)
CCN1C[C@@H]2[C@@H]3C(=O)N(Cc4ccccc4)C(=O)[C@@H]3[C@](Cc3ccccc3)(C(=O)OC)N2C1=NC1CCCCC1 | -3.08 | –
Cc1noc(C)c1S(=O)(=O)N(C)C[C@H]1Oc2ccc(NC(=O)C3CCCCC3)cc2C(=O)N([C@H](C)CO)C[C@@H]1C | 5.56 | –
COc1ccc(-c2cc(C(=O)N3CCN(c4ccc(F)cc4)CC3)no2)cc1 | -14.8 | –
Cc1ccsc1C(=O)NNC(=O)COc1ccc(Br)cc1 | 6.26 | –
O=C(OCC(=O)N1CCCC1)c1ccco1 | 2.73 | –
Cn1cccc1C(=O)OCC(=O)c1ccc(Br)s1 | 17.4 | –
COc1ccc(-c2nc3cc(C)ccn3c2NC2CCCCC2)cc1SC1CCCCC1 | -3.72 | –
COc1cccc(/C=C2\C=C(c3ccc(C)cc3)OC2=O)c1OC(C)=O | 5.23 | –
Cc1csc(=O)n1CC(=O)Nc1ccc(S(C)(=O)=O)cc1 | 1.22 | –
CCOc1cccc(/C=C/c2ccc3ccccc3n2)c1OC(C)=O | – | 0.366 µM (active)
CN(CC(=O)NCCc1ccc(S(N)(=O)=O)cc1)CC(=O)Nc1ccc(F)c(F)c1F | -0.661 | –
O=C(NCCOc1ccccc1)c1ccccc1 | – | 1.64 µM (active)
Cc1cccc(OCC(=O)OCC(=O)Nc2ccc(Cl)cn2)c1 | -1.42 | –
Nc1ccc(C(=O)NCc2ccccc2)cc1 | 3.4 | –
O=C(NC1CCCC1)c1cc(-c2ccccc2)on1 | – | 9.2 µM (active)
Cc1ccccc1SCC(=O)OCC(=O)N1CC(=O)Nc2ccccc21 | 0.23 | –
Cc1ccc(-c2nnc(SC(C)C#N)n2N)cc1 (stereo not drawn) | 13.4 | –
Cc1ccc(S(=O)(=O)NC[C@H]2O[C@@H](n3cnc4c(N)ncnc43)[C@H](O)[C@@H]2O)s1 | 4.37 | –
Cc1ccc(-n2cc3ccc([N+](=O)[O-])cc3n2)cc1 | – | 2.91 µM (active)

Structure (SMILES) | activity change, positive = activation [%] | Potency
C[C@H]1COC(=O)[C@H](CC(=O)OC(C)(C)C)C/C=C\C[C@@H](CC(=O)N[C@H](CO)Cc2ccccc2)C(=O)N1 | 1.67 | –
O=C(NCCCN1CCOCC1)c1cn(-c2ccccc2)nc1-c1ccc(F)cc1 | 1.72 | –
COc1ccc(OCC(=O)Nc2nnc(-c3ccco3)s2)cc1 | -0.333 | –
Cc1ccc(-c2csc(NC(=O)Cn3[nH]c(=O)c4ccccc4c3=O)n2)cc1 | 8.72 | –
COCCOC(=O)c1[nH]c2c(c1C)C(=O)CC(c1ccc(OC)cc1)C2 (stereo not drawn) | -0.128 | –
Cc1nn(-c2ccccc2)nc1C(=O)OCC(=O)N1CCCCC1C (stereo not drawn) | 0.888 | –
Cc1ccc(C(=O)OCC(=O)NCc2cc(C)c(O)c(C)c2)cc1S(=O)(=O)N1CCCCC1 | -3.3 | –
CN(C(=O)c1cccc(NC(=O)C2CCN(C(=O)OC(C)(C)C)CC2)c1)C1CCC1 | -4.07 | –
COc1cc(SC)ccc1C(=O)N(Cc1ccccc1)c1ccccc1 | -15.1 | –
O=C(O)c1ccccc1-c1ccccc1C(=O)Nc1cccc2ccccc12 | -0.978 | –
COc1cc(C=NNC(=O)c2cccnc2)ccc1OC(=O)c1ccccc1F | 0.184 | –
Cc1ccc(Cc2nc(-c3cccc(C)c3)no2)cc1 | – | 16.4 µM (active)
COc1cc(SC)ccc1C(=O)NNC(=O)C1COc2ccccc2O1 (stereo not drawn) | 0.869 | –
Cc1ccc(C(=O)Nc2ccc(NC(=O)c3cccs3)cc2)c(C)c1 | 12.3 | –
O=C1CN(C(=O)COC(=O)/C=C/c2ccc(F)cc2)c2ccccc2N1 | 1.53 | –
COc1ccc(COC(=O)c2n[nH]c3ccccc23)cc1F | – | 14.6 µM (active)
Cc1ccc(C(=O)c2c(NC(=O)c3ccncc3)sc3c2CCCC3)cc1 | -5.11 | –
COc1ccc(CNC(=O)CNC(=O)c2sc3ccccc3c2Cl)cc1OC | -0.263 | –
CCC(C)N(C)C1CCN(C(=S)Nc2ccc(OC)cc2)CC1 (stereo not drawn) | -2.36 | –
Cc1ccc(S(=O)(=O)Nc2ccc3c(c2)C(=O)N([C@H](C)CO)C[C@@H](C)[C@@H](CN(C)C(=O)Nc2cccc4ccccc24)O3)cc1 | -1.85 | –
O=C(COC(=O)COc1ccccc1F)Nc1cccc(S(=O)(=O)N2CCCCC2)c1 | 4.69 | –
